Bioassay records from PubChem.
eIF4H FP inh: human eIF4H binding inhibitors, primary screen, translation initiation inhibitor project, biochemical, uHTS, fluorescence polarization | eIF4H fluorescence polarization binding assay | inhibition, % at 35 µM | 0.94% of 290,000 active;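 note: calls also rest on retests at 20 µM and on dose response follow-up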
eIF4E-4G inh: eIF4E–eIF4G protein interaction inhibitors, primary screen, biochemical, uHTS, TR-FRET, eIF4GI fragment; Eukaryotic translation initiation factor 4E (Mus musculus) + Eukaryotic translation …; inhibition, % at 21.7 µM; TR-FRET eIF4E-eIF4GI(517-606) binding, 2 h; 0.37% of 220,000 active;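 active = inhibition above about 30%, limit read from the data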
PABP1 MLLE inh: inhibitors of PABP1 MLLE–PAM2 peptide binding, primary screen, biochemical, fluorescence polarization, FITC-PAM2, GST-MLLE; Polyadenylate-binding protein 1 (Homo sapiens), P11940; inhibition, % at 20 µM; 0.36% of 360,000 active; in the data active = inhibition above about 35%, passing the limit was not always enough
PABP FP inh: PABP poly(A) RNA binding inhibitors, primary screen, biochemical, fluorescence polarization, uHTS | Polyadenylate-binding protein 1 (Homo sapiens), P11940 | calls only at 35 µM | 1% of 290,000 active | AID 2014, 2009;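 note: calls also rest on retests at 20 µM and on dose response follow-up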
EBV gp42 block: Epstein-Barr virus gp42 inhibitors, primary screen, biochemical, uHTS, fluorescence polarization; inhibition, % (tested at 21.74 µM); AID 1085, 2008; Fluorescence polarization binding assay, mP read-out; 0.42% of 220,000 active; in the data active = inhibition above about 50%
Each line names hits and unclear results; the compound was inactive in the other large screens; [ ] = remark or other dose. Rows were chosen to be rich in hits. Some 1.7% of all compounds tested hit in one or more screens of this group. Unless noted, the rule behind the calls is not given here.

COc1ccc(C2=NS(=O)(=O)N(C)C(C(=O)NCc3ccc(F)cc3)=C2)cc1OC	none (no result: eIF4E-4G inh, EBV gp42 block)
CCOc1ccc(NC(=O)CN(C)C(=O)COc2cccc3c2OC(C)(C)C3)cc1OCC	none (no result: eIF4H FP inh, eIF4E-4G inh, PABP FP inh, EBV gp42 block)
COc1ccc(/C=C2\SC(=O)N(CC(=O)NNC(=O)c3ccccc3O)C2=O)cc1OC	none
COC(=O)c1sc2nc(-c3ccco3)ccc2c1N	eIF4H FP inh 55.1
Cn1c(=O)c2c(ncn2CC(=O)Nc2nccs2)n(C)c1=O	none
CC(C(=O)N(C)C1CCS(=O)(=O)C1)N1C(=O)/C(=C/c2ccc(F)cc2)SC1=S (configuration not stated)	none (no result: eIF4E-4G inh, EBV gp42 block)
O=[N+]([O-])c1ccc(-c2ccc(/C=N/c3c(-c4ccco4)nc4ccccn34)o2)cc1	eIF4H FP inh inconclusive, PABP FP inh active
CC(C(=O)O)N1C(=O)/C(=C/C=C/c2ccco2)SC1=S (configuration not stated)	eIF4H FP inh 88.8, PABP FP inh active (no result: eIF4E-4G inh, EBV gp42 block)
CCN(CC(=O)Nc1c(F)cccc1F)C(=O)Cc1ccc2c(c1)OCCO2	none (no result: eIF4H FP inh, eIF4E-4G inh, PABP FP inh, EBV gp42 block)
CC(OC(=O)Cn1[nH]c(=O)c2ccccc2c1=O)C(=O)NC1(C#N)CCCCC1 (configuration not stated)	none (no result: eIF4H FP inh, eIF4E-4G inh, PABP FP inh, EBV gp42 block)
O=C(CCSc1ccccc1)NC1CCCCCC1	PABP FP inh active
O=C(COC(=O)/C=C/c1ccc2c(c1)OCO2)NCc1ccccc1	none (no result: eIF4H FP inh, eIF4E-4G inh, PABP FP inh, EBV gp42 block)
O=c1c2cc(N3CCOCC3)ccc2[nH]c(=S)n1Cc1ccccn1	eIF4H FP inh 37, PABP FP inh active
C[C@H](CO)N1C[C@H](C)[C@@H](CN(C)C(=O)Nc2ccc3c(c2)OCO3)Oc2c(NC(=O)Nc3ccc4c(c3)OCO4)cccc2C1=O	none (no result: eIF4H FP inh, eIF4E-4G inh, PABP FP inh, EBV gp42 block)
NC(=NCc1ccc2c(c1)OCO2)NC(=O)c1ccccc1	eIF4E-4G inh 68
CCCCOC(=O)CSc1nc(N)c(C#N)c(-c2ccc(OCC)cc2)c1C#N	none
COc1ccc(CCCC(=O)N/N=C/c2ccccc2OC)cc1	eIF4H FP inh active, PABP FP inh active
O=C(Nc1nnc(-c2ccc(Br)cc2)o1)c1cccc(N2C(=O)CCC2=O)c1	none (no result: eIF4H FP inh, eIF4E-4G inh, PABP FP inh, EBV gp42 block)
COC(=O)C1C(O)=C(C(C)=Nc2cccc3ccccc23)C(=O)CC1(C)C (configuration not stated)	eIF4H FP inh inconclusive, PABP FP inh active
CC(=O)Nc1ccc(C(=O)/C=C/c2ccco2)cc1	eIF4H FP inh inconclusive, PABP FP inh active
Cc1cccc(NC(=O)CSc2nnnn2C)n1	EBV gp42 block 75
Cc1cc(Oc2ccc(N)cn2)ccc1Cl	eIF4H FP inh inconclusive, PABP FP inh active
O=c1c2ccccc2nc(/C=C/c2cccnc2)n1Cc1ccccc1	eIF4E-4G inh 92
O=c1oc2ccccc2c(Nc2cccc(O)c2)c1[N+](=O)[O-]	eIF4H FP inh 83.9, PABP FP inh active
NC(=O)CC(NC(=O)c1ccccc1)c1ccc(NCCc2cccc(F)c2)c([N+](=O)[O-])c1 (configuration not stated)	eIF4E-4G inh 96
N/C(CC(=O)NC1CCCCC1)=N\OCC(=O)Nc1ccc(Cl)c(Cl)c1	none
CC1C/C(=C/c2cccs2)C(=O)/C(=C/c2cccs2)C1 (configuration not stated)	none
CCc1ccc(OCC(=O)NC(NC(=S)Nc2ccccc2OC)C(Cl)(Cl)Cl)cc1 (configuration not stated)	eIF4H FP inh 77.5, PABP FP inh active
Oc1ccc(/C=N/N=C(c2ccccc2)c2ccccc2)c(O)c1O	eIF4H FP inh 85, eIF4E-4G inh 33[fluorescence artefact?], PABP FP inh active
CC(=O)Nc1cccc(NC(=O)CSc2nnnn2Cc2ccccc2)c1	none
CCCCC1OC23CCCCC2C(C#N)(C(=N)O3)C1(C#N)C#N (configuration not stated)	eIF4H FP inh inconclusive, PABP1 MLLE inh 48.2, PABP FP inh inconclusive
N#CC1=C(N)C2=CCCC[C@H]2[C@H](c2ccccc2)C1(C#N)C#N	eIF4H FP inh 89.4, PABP FP inh active
CCOC(=O)CNC(=O)/C=C/c1ccc2c(c1)OCO2	none
CCCc1cc(=O)oc2cc(OCC(=O)NC(Cc3c[nH]c4ccc(O)cc34)C(=O)O)c(Cl)cc12 (configuration not stated)	eIF4H FP inh 52, PABP FP inh active (no result: eIF4E-4G inh, EBV gp42 block)
CC(C)[C@@H](C(=O)N1CCN(C(=O)OC(C)(C)C)CC1)n1cc(CCO)nn1	none
Cc1cc[n+](-c2nc3ccccc3nc2[N-]S(=O)(=O)c2ccccc2)cc1	eIF4H FP inh 51, PABP FP inh active
COc1ccc(CC(=O)NNS(=O)(=O)c2ccc([N+](=O)[O-])cc2)cc1OC	none (no result: eIF4E-4G inh, EBV gp42 block)
CCn1c(C)c(C(C)=O)c(N2CCN(c3ccccn3)CC2)nc1=S	eIF4H FP inh 66, PABP FP inh active
O=C(CNC(=O)c1cccc(OC(F)F)c1)OCc1cc(=O)n2cc(Br)ccc2n1	PABP FP inh active
CCn1cnc2c([N+](=O)[O-])c(NS(=O)(=O)c3ccc(C)cc3)ccc21	none (no result: eIF4H FP inh, eIF4E-4G inh, PABP FP inh, EBV gp42 block)
NC(=O)c1nsc(C(=O)N(c2cccc(F)c2)C(C(=O)NCC2CCCO2)c2cccs2)c1N (configuration not stated)	none
CCCN1C(=O)/C(=C/c2c(NCCCOCC)nc3c(C)cccn3c2=O)SC1=S	eIF4H FP inh inconclusive, PABP FP inh inconclusive
O=C(NNc1ccccc1[N+](=O)[O-])Nc1ccc(Cl)c(Cl)c1	none
Cc1sc2ncn(CC(=O)NCc3ccco3)c(=O)c2c1-c1ccc(F)cc1	none
CCn1c(C)c(C(C)=O)c(N2CCN(c3ccccc3)CC2)nc1=S	eIF4H FP inh 128, PABP FP inh active
CC(=O)c1cccc(N(CC(=O)NC2CCCC2)C(=O)c2csnn2)c1	none (no result: eIF4E-4G inh, EBV gp42 block)
COC(=O)C1=C(CS(=O)(=O)c2cc(Cl)ccc2OC)NC(=O)NC1c1ccc(O)c(OC)c1 (configuration not stated)	none (no result: eIF4E-4G inh, EBV gp42 block)
NCC(=O)NCC(=O)NC[C@H]1O[C@@H](n2cnc3c(N)ncnc32)[C@H](O)[C@@H]1O	none (no result: eIF4H FP inh, eIF4E-4G inh, PABP FP inh, EBV gp42 block)
COc1cccc(C(=O)C2CCCN(Cc3cccc(-n4cccn4)c3)C2)c1 (configuration not stated)	none
COc1ccc(-n2c(SCC(=O)N3CCOCC3)nc3ccccc3c2=O)cc1	none (no result: eIF4E-4G inh, EBV gp42 block)
COc1cccc(-c2c3c([nH]c(=O)c2C#N)CCc2cc(OC)ccc2-3)c1	PABP FP inh inconclusive (no result: PABP1 MLLE inh)
Cc1cccnc1NC(=O)Nc1ccccc1	none
COc1ccc(CN2CCNC(=O)C2CC(=O)N(C)CC2CCOCC2)cc1C (configuration not stated)	none (no result: eIF4E-4G inh, EBV gp42 block)
CCc1cc2c(=O)nc3n(c2s1)Cc1ccccc1/C3=C(/O)c1ccc(F)cc1	eIF4H FP inh 71, PABP FP inh active
O=C(/C=C/c1ccco1)N1CCc2ccccc21	eIF4H FP inh 17.6
COc1cccc(NC(=S)Nc2cc(C)cc(C)n2)c1	PABP1 MLLE inh 45.3
O=[N+]([O-])c1ccccc1S(=O)(=O)NCCSc1ccccc1	none (no result: eIF4E-4G inh, EBV gp42 block)
CN1c2cccc3cccc(c23)N(C)C1(C)C	eIF4H FP inh 73, PABP FP inh active
COC1CCN(C(=O)c2ccc3oc(C(C)C)nc3c2)CC1	none (no result: eIF4E-4G inh, EBV gp42 block)
COC(=O)c1ccccc1Oc1cc(C(F)(F)F)nc(-c2ccccn2)n1	none (no result: eIF4H FP inh, eIF4E-4G inh, PABP FP inh, EBV gp42 block)
NS(=O)(=O)c1cccc(NC(=O)CCN2C(=O)C3CCCCC3C2=O)c1 (configuration not stated)	none (no result: eIF4H FP inh, eIF4E-4G inh, PABP FP inh, EBV gp42 block)
Cc1ccc(C)c(C2=NNC(=O)CC2)c1	none (no result: eIF4H FP inh, eIF4E-4G inh, PABP FP inh, EBV gp42 block)
CC12CCC(O)CC1=CCC1C2CCC2(C)C1CCC21CCC(=O)O1 (configuration not stated)	eIF4H FP inh 12, PABP FP inh active
Cc1c(C)n(C(=O)CSc2nc3ccccc3[nH]2)c2ccccc12	eIF4H FP inh 68, PABP FP inh active
